Screening data from PubChem BioAssay.
CRE-bla Fsk = CRE-bla signaling modulation under forskolin stimulation; AID 662; CHO CRE-bla reporter (cAMP response element driving beta-lactamase), forskolin EC10, beta-lactamase ratio; actives 2.5% (n = 71,000); Potency, µM (doses to about 38.2 µM), for inactives: at the highest dose activity change, negative = inhibition, usual class: activators; active means well fitted activation curve with a large enough effect in the signal ratio, with a control signal flat, not every such curve was filed as active; inconclusive means small, poorly fitted or top-dose-only effect, or effect the other way, or a change in a side signal; the % refers to the signal ratio; further: % of control where 0% means no effect
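CRE-bla CHO cells stimulated with EC10 NKH 477 (water-soluble forskolin) and compound titrations, 3 h at 37C; beta-lactamase read with CCF4 after 2 h at room temperature. Activity from 460/530 nm emission ratio, AC50 values for positive or negative modulation.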
15-hLO-2 inh = inhibitors of human 15-lipoxygenase 2 (ALOX15B) | O15296 | purified 15hLO-2, xylenol orange hydroperoxide absorbance | Potency, µM (highest dose often 57.1 µM), for inactives: at the highest dose activity change, negative = inhibition, actives largely listed as inhibitors | actives 0.56% (n = 110,000); further: on the % scale 0 is the no-effect control and ±100 the full control effect; nearly all actives have a fitted effect of over 60% in size
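Screening format was qHTS against 50 nM purified 15hLO-2 in Hepes pH 7.5 with detergent. Activity follows hydroperoxide formation from 45 uM arachidonic acid, measured as 573:405 nm absorbance ratio of the ferric-xylenol orange complex.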
ERK AVP inh = inhibitors of vasopressin-stimulated ERK signaling pathway; Potency, µM (titrated, usually from 57.5 µM), for inactives: top-dose activity, negative = inhibition, actives largely listed as inhibitors; HEK293-V1b, vasopressin-stimulated pERK AlphaScreen; actives 0.99% (n = 72,000); AID 995; further: on the % scale 0 is the no-effect control and ±100 the full control effect; nearly all actives have a fitted effect of over 55% in size
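HEK293 cells stably expressing V1b receptor, preincubated 30 min at 37 °C with compound, then stimulated 5 min with 25 nM vasopressin. Phospho-ERK by AlphaScreen SureFire after 5 h RT; normalized to DMSO and vasopressin; AC50 by Hill fit.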
15-hLO inh = blocks human 15-lipoxygenase activity; P16050; purified 15hLO-1, xylenol orange hydroperoxide absorbance; Potency, µM (highest dose often 57.1 µM), without a hit: top-dose activity change, negative = inhibition, hits mostly inhibitors; actives 1.4% (n = 74,000); further: on the % scale 0 is the no-effect control and ±100 the full control effect; nearly all actives have a fitted effect of over 55% in size
Target sequence (P16050 whole entry, looked up): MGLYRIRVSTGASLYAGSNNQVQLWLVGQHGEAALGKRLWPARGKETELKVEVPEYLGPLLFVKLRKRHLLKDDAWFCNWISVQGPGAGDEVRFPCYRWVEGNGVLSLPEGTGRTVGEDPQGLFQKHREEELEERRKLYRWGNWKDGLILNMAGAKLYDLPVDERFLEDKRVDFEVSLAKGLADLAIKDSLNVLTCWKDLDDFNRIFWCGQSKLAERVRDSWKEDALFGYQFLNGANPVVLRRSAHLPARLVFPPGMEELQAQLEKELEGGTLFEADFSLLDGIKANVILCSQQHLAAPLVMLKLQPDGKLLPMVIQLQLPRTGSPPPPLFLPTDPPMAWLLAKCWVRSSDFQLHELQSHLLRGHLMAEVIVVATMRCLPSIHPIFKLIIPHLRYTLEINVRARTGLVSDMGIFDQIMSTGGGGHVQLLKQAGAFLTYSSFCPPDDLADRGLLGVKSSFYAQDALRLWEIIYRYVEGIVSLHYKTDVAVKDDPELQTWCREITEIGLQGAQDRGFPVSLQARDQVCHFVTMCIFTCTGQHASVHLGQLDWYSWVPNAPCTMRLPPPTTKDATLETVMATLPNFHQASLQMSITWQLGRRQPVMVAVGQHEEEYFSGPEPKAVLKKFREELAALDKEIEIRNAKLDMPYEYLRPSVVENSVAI
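Purified human 15hLO-1 (40 nM final) in 25 mM Hepes pH 7.5, 0.01% Triton X-100 was preincubated with compound 15 min at room temperature, then reacted 6 min with 50 uM arachidonic acid; hydroperoxide detected by Fe-XO, 573/405 nm absorbance ratio.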
Active calls of the source: *; ? = inconclusive; . = not tested or not shown; ! = repeats disagree; [ ] = another dose, or the depositor's remark. An excerpt weighted towards active compounds, which were near 3.2% of everything screened. Unless noted, the call rests on the fitted dose curve; in most records, active means well fitted inhibition curve with a large enough effect; inconclusive means small, poorly fitted or top-dose-only effect; inactive means no such curve, though single readings can be large or run the other way. Potency means the concentration at half of the fitted maximal effect.

SMILES	CRE-bla Fsk	15-hLO-2 inh	ERK AVP inh	15-hLO inh
CO[C@@H]1COC(=O)CCC[C@@H](C)[C@H](OC)COC(=O)CCC[C@H]1C	.	.	-6.8%[11.5 µM]	5.7%[11.4 µM]
Cc1cccc(Cn2cnc3c(nnn3Cc3ccc(F)cc3)c2=O)c1	-5.3%	.	-3.6%	-17.4%
CCn1cc(C(=O)OCc2ccc(F)cc2)c(=O)c2ccc(C)nc21	12.6µM*	-6.0%	-26.3%	4.8%
COc1cc2cc3c4c(cc(OC)c(OC)c4c2cc1OC)CCN3C	0.794µM*	12.6µM*	?	-12.2%[25.6 µM]
COc1ccc(OCc2nnc3n2N=C(c2ccc(C)cc2)CS3)cc1	?	1.2%	-24.1%	-2.9%
COC(=O)c1c(NC(=O)c2ccco2)sc(C)c1C	10µM*	1.5%	-2.3%	-6.9%
Cc1nc(N2CCOCC2)c2cc(-c3ccccc3)sc2n1	?	12.9%	15.8µM*	-13.7%
CC1(C)Cc2c(sc3c2c(=N)n(Cc2ccco2)c(=O)n3Cc2ccc(F)cc2)CO1	3.98µM*	35.8%	-17.0%	-11.9%
COc1cc([C@@H]2Oc3cc([C@H]4Oc5cc(O)cc(O)c5C(=O)[C@H]4O)ccc3O[C@H]2CO)ccc1O	-17.4%	-28.8%	3.9%	2µM*
Cc1cccc(CNc2ncncc2-c2ccc(C(=O)N(C)C)cc2)c1	-1.8%	-19.4%	-12.6%	-19.5%
c1ccc(-c2nnc(SCc3cn4ccsc4n3)o2)cc1	10µM*	15.4%	7.0%	7.3%
CCCC[C@@H]1C[C@H]1C(NC(=O)c1ccco1)c1ccc(Cl)cc1 (some centres not stated)	-6.7%	-1.8%	5.7%	.
COc1ccc(-c2csc(C)n2)cc1OC	.	0.5%	.	.
CCCc1nc(N)c(C#N)c(N)c1C#N	5.01µM*	-7.9%	?	7.0%
CC(C)c1ccc(-c2nnn(CCC(=O)O)n2)cc1	3.2%	-8.5%	6.1%	1.58µM*
CCC(=O)[C@]12O[C@@]3(C4C(=O)OCCC41)N(CC)C(C)=C(C(=O)OC)C(c1ccccc1)N3C2=O (some centres not stated)	.	.	-6.6%[11.5 µM]	15.7%[11.4 µM]
CCOC(=O)c1c(C)oc2c1c(C(c1cccnc1)N1CCN(C)CC1)c(O)c1ccccc12 (configuration not stated)	-0.3%	6.6%	5.2%	-29.8%
COc1cccc2[nH]c3c(N4CCN(Cc5ccc6c(c5)OCO6)CC4)ncnc3c12	19.4%	45.3%	?	-6.1%
Cn1c(=O)n2n(c1=O)[C@H]1[C@H](O)[C@H]3O[C@@H]3/C(=N/OCc3ccccc3)[C@@H]1CC2	.	.	12.2%[11.5 µM]	0.3%[11.4 µM]
CCCc1c(OCCCOc2ccc(OCC(=O)O)cc2)ccc(CC=O)c1O	0.1µM*	-19.9%	-0.1%	-17.4%[25.6 µM]
CCCc1nnc2n1N=C(c1ccc(OC)c(OC)c1)CS2	6.31µM*	.	15.8µM*	-4.0%
CCn1c2ccccc2c2nnc(SCC(=O)OCN3C(=O)c4ccccc4C3=O)nc21	?	-8.7%	-16.4%	0.5%[11.4 µM]
Oc1ccc2ccccc2c1/C=C\c1ccc2c(Br)cc(Br)c(O)c2n1	?	26.5%[11.4 µM]	9.7%[11.5 µM]	?
CC#C[C@@]1(O)CC[C@H]2[C@@H]3CCC4=CC(=O)CCC4=C3[C@H](c3ccc(N(C)C)cc3)C[C@]21C	0.3%[17.1 µM]	?	-11.7%[25.7 µM]	-11.7%[25.6 µM]
CCOC(=O)c1oc2ccccc2c1NC(=O)COc1cccc(OC)c1	7.6%	.	3.7%	0.2%
SMILES	CRE-bla Fsk	15-hLO-2 inh	ERK AVP inh	15-hLO inh
c1cncc(CNc2nc(-c3ccc4c(c3)OCO4)nc3ccccc23)c1	12.6µM*	9.5%	-20.7%	-1.9%
Cc1ccc(/C=C2\SC(=S)N(CC(=O)Nc3ncc(Cc4ccccc4Cl)s3)C2=O)cc1	.	12.6µM*	.	.
COc1ccc(C2=NOC(C(=O)Nc3cc(Br)ccc3O)C2)cc1OC (configuration not stated)	15.8µM*	-13.6%	10µM*	-27.1%
CO[C@H]1COC(=O)[C@H](C)NC(=O)C/C=C\[C@@H](C)[C@@H](NS(=O)(=O)c2ccc(C)cc2)COC(=O)C/C=C\[C@@H]1C	.	.	12.1%[11.5 µM]	7.8%[11.4 µM]
c1ccc(Nc2nc(-c3ccoc3)nc3ccccc23)cc1	?	11.7%	-27.8%	-7.5%
O=C(NC1CCN(C(=O)N2c3ccccc3Sc3ccccc32)CC1)c1ccccc1F	.	15.8µM*	.	.
Cc1nc2oc3c(NCc4ccccc4)ncnc3c2c2c1COC(C)(C)C2	5.01µM*	7.0%	?	-1.6%
Nc1c(C(=O)NCc2ccc3c(c2)OCO3)c2nc3ccccc3nc2n1CCCN1CCOCC1	12.6µM*	26.4%	-1.7%	-11.8%
COc1ccccc1NC(=O)CSc1nc2nc(C)cc(C)c2c(=O)[nH]1	10µM*	-4.1%	-12.3%	-7.1%
CC(=O)Oc1c2occc2cc2ccc(=O)oc12	-4.6%	-7.8%	-15.6%	-1.1%
CC(C)(CCC(C)(C)c1ccccc1)c1ccccc1	0.5%[7.6 µM]	-8.3%[11.4 µM]	9.7%[11.5 µM]	0.4%[11.4 µM]
CC(=O)Nc1ccc(NS(=O)(=O)c2ccc3ccccc3c2)cc1	.	-1.1%	.	.
N#CC1=C(N)Oc2n[nH]c(-c3cccs3)c2C1c1ccco1 (configuration not stated)	?	7.9%[2.29 µM]	-21.5%	-28.4%
O=c1cc(-c2cccc(O)c2)oc2c(O)c(O)ccc12	?	-27.0%	?	?
COC(=O)c1ccccc1NC(=O)c1sc(N)nc1C	15.8µM*	7.4%	?	11.8%
CC1(C)OC2C[C@](O)(C(N)=O)C[C@H](O)[C@H]2O1 (some centres not stated)	.	-8.6%	8.9%	-3.7%
CCOc1cc(N2CCOCC2)c(OCC)cc1NC(=O)c1nc2nc(C)cc(C)n2n1	5.01µM*	-5.0%	-8.7%	10.9%
Cc1ccc(O)c(N=Nc2ccccc2)n1	11.3%	?	?	12.6µM*
Cn1c(C(=O)N2CCc3ccccc32)cc2c(=O)n3ccccc3nc21	?	.	11.6%	3.9%
COc1ccc(OC)c(-c2cc(C(=O)N3CCCc4ccccc43)no2)c1	3.16µM*	11.0%	8.9%	-17.8%
Cc1cc(NC(=O)CC(C)(C)C)nc2c1c(=O)oc1ccccc12	2µM*	.	16.8%	1.4%
Cc1cccc(CNc2nc(-c3ccc4c(c3)OCO4)nc3ccccc23)c1	27.0%	26.7%	?	-25.2%
N#C/C(=C\c1ccc(O)c(O)c1)C(=O)Nc1ccccc1	?	?	?	3.16µM*
CCCCOCCCn1c(-c2ccco2)nc2nc3ccccc3nc21	12.6µM*	-22.2%	-12.9%	?
Oc1ccc(N2CCN(c3ncnc4sc5c(c34)CCC5)CC2)cc1	-25.7%	?	?	3.16µM*
SMILES	CRE-bla Fsk	15-hLO-2 inh	ERK AVP inh	15-hLO inh
CCc1ccccc1NC(=O)CSc1nc2n[nH]c(C)c2c(=N)n1-c1ccc(OC)cc1	2.51µM*	.	-22.4%	-10.3%
CC(C)NC(=O)N1CC[C@@]2(CCCN(C(=O)c3cc(C(F)(F)F)cc(C(F)(F)F)c3)C2)C1	-6.0%	-0.8%	4.6%	0.7%
Cc1nc(N)sc1C(=O)Nc1ccccc1	.	4.4%	.	.
Cc1nc2cnc(N(C)C)nc2n(C2CC2)c1=O	10µM*	-5.2%	?	-1.3%
CCOc1cc(-c2cc(-c3ccc(N)cc3)nc(N)c2C#N)ccc1O	2.51µM*	-22.9%	?	25.1µM*
CCCCn1c(=O)[nH]c(=O)c2c1nc(COc1ccc(C#N)cc1)n2CCC	?	6.8%[2.29 µM]	3.6%	-3.9%
COc1c(-c2coc3cc4c(cc3c2=O)CC(OC(C)=O)C(C)(C)O4)ccc2c1C=CC(C)(C)O2 (configuration not stated)	.	-7.2%	15.8µM*	-6.8%
CN1CCC(=C2c3ccccc3Sc3ccccc32)CC1	?	-1.7%	-16.9%	-10.5%
Nc1nc(-c2ccco2)c(-c2ccco2)s1	4.4%	-22.5%	?	20µM*
